Screening results deposited in PubChem BioAssay by National Center for Advancing Translational Sciences (NCATS).
Most compounds without a hit are left out; they make up all but 3.8% or so of the library.
PLK1 PBD inh: PLK1 (human) polo-box domain binding inhibition; Plk1 PBD binding of FITC phosphopeptide, fluorescence polarization; Potency, µM, for inactives: max response, negative = inhibition, actives largely listed as inhibitors; actives 2.8% (n = 360,000); further: potency means the concentration at half of the fitted maximal effect; series mostly up to about 57 µM; on the % scale 0 is the no-effect control and ±100 the full control effect; nearly all actives have a fitted effect of over 65% in size
CBFb RUNX1 block: inhibitors of human CBF-beta and RUNX1 interaction; Q01196+Q13951; AlphaScreen CBFb-His/RUNX1-biotin binding, biochemical; Potency, µM (titrated, usually from 59.8 µM), for inactives: at the top dose activity, negative = inhibition, hits mostly inhibitors; 230,000 tested, under 10 active; AID 1477; further: % of control where 0% means no effect
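CBFb-His/RUNX1-biotin, 30 nM each, preincubated 20 min RT; compound 15 min RT; Ni + streptavidin beads 50 ng each, 90 min RT; AlphaScreen read.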
KCNH2 3.1 inh: inhibitors of human KCNH2 3.1 potassium channel isoform; U2OS KCNH2 3.1, thallium flux FluxOr; active compounds read low; activity change, % (tested at about 1.8 µM); actives 0.95% (n = 340,000); AID 720553;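 active means maximum activity change below -70%; inconclusive means maximum activity change from -70% to -50%; inactive means maximum activity change above -50%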;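 further: thallium influx rate constant from kinetic fluorescence after stimulation buffer; on the % scale 0 is the no-effect control and ±100 the full control effect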
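We transduce U2OS cells with the mutant 3.1 virus, culture them overnight, load FluxOr with Red40 quencher for 45 min, then add stimulation buffer and read kinetically for 2 min to derive a normalized rate constant.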
VDR inh: inhibitors of human vitamin D receptor; actives 0.93% (n = 400,000); AID 504847; VDR-SRC2-3 peptide fluorescence polarization, 2 h; Potency, µM, without a hit: max response, negative = inhibition, actives largely listed as inhibitors; further: potency means the concentration at half of the fitted maximal effect; on the % scale 0 is the no-effect control and ±100 the full control effect
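Reagent solutions, kept cold and dark, are dispensed first; compounds are then pinned in at 23 nl, plates briefly spun, and incubated 2 h at ambient temperature. Inhibition of VDR–SRC2-3 peptide binding is read by fluorescence polarization.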
MBNL1 CUG block: MBNL1-poly(CUG) RNA binding inhibition. Q9NR56. TR-FRET MBNL1-His/biotin-(CUG)12 binding, 665/545 ratio. Potency, µM (highest dose often 57.5 µM), inactives show top-dose activity change, negative = inhibition, actives largely listed as inhibitors. actives 0.036% (n = 280,000). AID 2675; active means well fitted inhibition curve with a large enough effect in the signal ratio, with a control signal flat, not every such curve was filed as active; inconclusive means small, poorly fitted or top-dose-only effect, or effect the other way, or a change in a side signal; inactive means no such curve, though single readings can be large or run the other way; the % refers to the signal ratio; further: potency means the concentration at half of the fitted maximal effect; on the % scale 0 is the no-effect control and ±100 the full control effect
Target sequence (Q9NR56 whole entry, looked up): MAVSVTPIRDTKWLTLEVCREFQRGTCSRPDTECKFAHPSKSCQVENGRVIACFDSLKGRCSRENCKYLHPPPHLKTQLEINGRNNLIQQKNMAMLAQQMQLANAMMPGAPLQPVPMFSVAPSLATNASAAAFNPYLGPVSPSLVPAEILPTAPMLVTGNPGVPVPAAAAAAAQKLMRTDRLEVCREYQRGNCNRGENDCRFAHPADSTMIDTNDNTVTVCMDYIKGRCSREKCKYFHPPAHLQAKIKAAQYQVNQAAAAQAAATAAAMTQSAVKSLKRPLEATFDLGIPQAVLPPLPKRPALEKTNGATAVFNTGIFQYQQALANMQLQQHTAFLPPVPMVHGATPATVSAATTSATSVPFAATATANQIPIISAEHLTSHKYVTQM
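Inhibition of protein-RNA binding appears as loss of TR-FRET between terbium anti-His antibody on MBNL1-His and streptavidin-XL665 on biotin-(CUG)12. Activity is normalized to buffer-only and uninhibited-complex controls.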
KCNH2 WT inh: KCNH2 (human, wildtype) channel inhibition | activity change, % at 1.84 µM | actives 0.37% (n = 340,000) | U2OS, BacMam KCNH2, thallium flux FluxOr; active compounds read low | AID 720551;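 active means maximum activity change below -70%; inconclusive means maximum activity change between -70% and -50%; inactive means maximum activity change above -50%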; further: on the % scale 0 is the no-effect control and ±100 the full control effect
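U2OS cells were transduced with wild-type KCNH2 virus (2.03 x 10^8 / mL) for 4 h at room temperature, then cultured overnight at 37 C. Thallium flux was read with FluxOr dye. Rate constants were normalized to DMSO controls.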
The depositor's hits bear a star; [ ] = remark or other dose. Unless noted, the call rests on the fitted dose curve; in most records, active means well fitted curve in the direction sought with a large enough effect; inconclusive means small, poorly fitted or top-dose-only effect, or another doubt; inactive means no such curve, though single readings can be large; an effect the other way counts as inactive or inconclusive.

How did COC(=O)c1ccc(OC(=O)CS(=O)c2ccccc2[N+](=O)[O-])cc1 (stereo unspecified) do in these assays?
PLK1 PBD inh: inconclusive; CBFb RUNX1 block: -5%; KCNH2 3.1 inh: 16; VDR inh: -4%; MBNL1 CUG block: inconclusive; KCNH2 WT inh: -6

How did CCOC(=O)c1sc(N)c(C#N)c1CSc1nnc(C2CC2)n1N do in these assays?
PLK1 PBD inh: -8%; CBFb RUNX1 block: -2%; KCNH2 3.1 inh: 2; VDR inh: -2%; MBNL1 CUG block: 6%; KCNH2 WT inh: -3

What do the screens show for `CC1=C(/C=C/C(C)=C/C=C/C(C)=C/C=C/C=C(C)/C=C/C=C(C)/C=C/C(=O)[C@]2(C)CC(O)CC2(C)C)C(C)(C)CC(O)C1` (stereo partly specified)?
CBFb RUNX1 block: -2%; VDR inh: 2%

Results for C=Cc1ccc(Cn2c(=O)cc(C)c3c(C)nn(-c4ccccc4)c32)cc1 ?
VDR inh: -1%

How did COc1ccc(-c2nc3ccccc3n2Cc2ccc(Cl)cc2)cc1 do in these assays?
VDR inh: -3%

How did Cc1ccc(N2CC(C(=O)NCCS(=O)(=O)N3CCN(c4ccccc4F)CC3)CC2=O)cc1 (stereo unspecified) do in these assays?
PLK1 PBD inh: 11µM*; KCNH2 3.1 inh: 5; VDR inh: inconclusive; MBNL1 CUG block: 0%; KCNH2 WT inh: 1

How did CCOC(=O)c1scc(-c2ccc(C)cc2)c1S(=O)(=O)Nc1ccc(F)c(F)c1 do in these assays?
VDR inh: 11%

How did COCCCNC(=S)N1CCN(S(=O)(=O)c2ccc(OC)cc2)CC1 do in these assays?
PLK1 PBD inh: 21µM*; CBFb RUNX1 block: -3%; KCNH2 3.1 inh: -22; VDR inh: -5%; MBNL1 CUG block: 2%; KCNH2 WT inh: 3

How did CSC1=NCCN1C(=O)c1ccc(C)cc1 do in these assays?
PLK1 PBD inh: 2%; CBFb RUNX1 block: 2%; KCNH2 3.1 inh: 3; VDR inh: -9%; MBNL1 CUG block: -4%; KCNH2 WT inh: 3

What do the screens show for `COc1cccc2c1Oc1nc(-c3ccccc3)nc(SCC(=O)N3CCCCC3)c1C2`?
VDR inh: 11%

How did CCOC(=O)c1c(C)nc(C)c(C(=O)OCC)c1-c1ccc(O)c(OC)c1 do in these assays?
PLK1 PBD inh: 6.7µM*; CBFb RUNX1 block: -3%; KCNH2 3.1 inh: 3; VDR inh: inconclusive; MBNL1 CUG block: 4%; KCNH2 WT inh: -1

Results for COc1cc(/C=C2/S/C(=N/S(=O)(=O)c3ccccc3)NC2=O)c([N+](=O)[O-])cc1OC ?
PLK1 PBD inh: 27µM*; CBFb RUNX1 block: -8%; KCNH2 3.1 inh: 3; VDR inh: -8%; MBNL1 CUG block: inconclusive; KCNH2 WT inh: 16

What do the screens show for `Cc1ccc(C(=O)NNC(=S)NC(=O)COc2ccccc2)cc1`?
PLK1 PBD inh: 27µM*; CBFb RUNX1 block: 0%; KCNH2 3.1 inh: 11; VDR inh: -7%; MBNL1 CUG block: 0%; KCNH2 WT inh: 21

Results for COc1cc(/C=C2\CC/C(=C\c3cc(OC)c(OC)c(OC)c3)C2=O)cc(OC)c1OC ?
PLK1 PBD inh: 2%; CBFb RUNX1 block: -2%; KCNH2 3.1 inh: 7; VDR inh: -2%; KCNH2 WT inh: -2

Results for Cc1nnc(C)n1/N=C/c1cccn1C ?
PLK1 PBD inh: 3µM*; CBFb RUNX1 block: 6%; KCNH2 3.1 inh: 7; VDR inh: -16%; MBNL1 CUG block: -2%; KCNH2 WT inh: 1

Results for CCCCCCC(=O)N(O)C1CC(=O)N(c2ccc(Br)cc2)C1=O (stereo unspecified) ?
PLK1 PBD inh: inconclusive; CBFb RUNX1 block: 2%; KCNH2 3.1 inh: 6; VDR inh: inconclusive; MBNL1 CUG block: 3%; KCNH2 WT inh: -13

Results for S=c1[nH]nc(-c2ccc(Cl)cc2)n1/N=C/C=C/c1ccco1 ?
PLK1 PBD inh: 27µM*; CBFb RUNX1 block: inconclusive; KCNH2 3.1 inh: -8; VDR inh: -7%; MBNL1 CUG block: 1%; KCNH2 WT inh: -2
